The results in this text go back to PubChem BioAssay.

For part of these data: Measured potencies and affinities stand elsewhere. Active and inactive are the calls of the source.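 How the source made its calls, unless noted: active means dose curve with midpoint inside tested range, moderate steepness, plateau gap beyond fit error, low compound glow and bead-link interference; inactive means the rest.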

Test [1] has as its target Cell division control protein 42 homolog (Homo sapiens) (UniProt P60953). Put plainly: inhibition of fluorescent GTP binding to constitutively active Cdc42 – biochemical, multiplex bead flow cytometry, Bodipy-FL-GTP, dose response (AID 1333;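 active means fitted half-maximal concentration within the tested dose range, moderate curve steepness, a statistically real signal drop, and little compound fluorescence or tag-binding interference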). (In general: A flow cytometer gives signals particle by particle.)
The target is the same in test [2]. Put plainly: inhibition of fluorescent GTP binding to wildtype Cdc42 – biochemical, multiplex bead flow cytometry, Bodipy-FL-GTP, dose response (AID 1334;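 active means fitted half-maximal concentration within the tested range, moderate curve steepness, significant signal drop, and little compound fluorescence or bead-linkage interference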). The conditions noted are these: bead-based flow cytometry, Bodipy-FL-GTP binding to GST-Cdc42; at 100 µM (top of the series) unless noted.
In test [3] the target is GTPase HRas (Homo sapiens) (UniProt P01112). Put plainly: Ras wt fluorescent GTP loading blockade – biochemical, wildtype, multiplex bead flow cytometry, dose response (AID 1335;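 active means fitted half-maximal concentration within 10 nM to 100 µM, steepness 0.5 to 2, significant signal drop, low assay interference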). Particulars: bead-based flow cytometry, Bodipy-GTP binding to GST-Ras; at 100 µM (top of the series) unless noted.
Test [4] has as its system Ras-related protein Rab-7a (dog), GTP binding. Put plainly: blockers of fluorescent GTP binding to Rab7 – biochemical, wildtype, multiplex bead flow cytometry, dose response (AID 1336; call rule not given here).
Test [5] deals with Ras-related C3 botulinum toxin substrate 1 (Homo sapiens) (UniProt P63000). Put plainly: inhibition of wildtype Rac1 nucleotide loading – biochemical, multiplex bead flow cytometry, dose response (AID 1340). Particulars: GST-Rac1 beads, Bodipy-FL-GTP binding; at 100 µM (top of the series) unless noted.
Test [6] deals with GTPase HRas (Homo sapiens) (UniProt P01112). Put plainly: blockade of GTP loading onto mutant Ras – biochemical, activated mutant, multiplex bead flow cytometry, dose response (AID 1341;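 active means dose-response curve with midpoint inside the tested range, moderate steepness, significant amplitude and little compound fluorescence or bead-attachment interference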;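 further: GST-tagged constitutively activated Ras mutant immobilized on beads and multiplexed with other GTPases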).

GTPase HRas (Homo sapiens), sequence (P01112 whole entry, looked up): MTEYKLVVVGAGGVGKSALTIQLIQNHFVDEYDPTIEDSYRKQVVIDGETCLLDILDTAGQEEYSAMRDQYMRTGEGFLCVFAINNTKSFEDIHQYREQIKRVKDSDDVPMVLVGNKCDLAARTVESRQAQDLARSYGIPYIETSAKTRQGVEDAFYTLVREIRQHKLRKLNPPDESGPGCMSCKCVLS
Cell division control protein 42 homolog (Homo sapiens), sequence (P60953 whole entry, looked up): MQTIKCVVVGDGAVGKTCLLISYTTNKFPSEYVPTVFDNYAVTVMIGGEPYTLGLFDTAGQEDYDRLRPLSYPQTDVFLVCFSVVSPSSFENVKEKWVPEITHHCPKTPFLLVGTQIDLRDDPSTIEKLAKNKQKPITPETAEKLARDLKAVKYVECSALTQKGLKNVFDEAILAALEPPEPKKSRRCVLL

As to `O=S1(=O)N=C(N(CCO)/N=C/c2ccncc2)c2ccccc21`, the compound was classed as inactive in test [1], in test [4] and in test [6]. Further, in test [2], the fluorescence, percent of control (lower = inhibition) turned out to be 24.1%. In test [3], this compound displayed a GTP binding, percent of control of 52.3%. The same compound gave a GTP binding signal, raw median fluorescence (lower = inhibition) (MCF (arbitrary fluorescence units)) in test [5] of 114.

For the compound `COc1cccc2cc(-c3ccnc(=S)[nH]3)oc12`, the compound was classed as inactive in test [1], in test [4] and in test [6]. Further, the fluorescence, percent of control (lower = inhibition) in test [2] came to 33.3%. This compound had a GTP binding, percent of control in test [3] of 70.7%. In addition, the GTP binding signal, raw median fluorescence (lower = inhibition) (MCF (arbitrary fluorescence units)) in test [5] was 140.

Take `COc1ccc(/C=C2\SC(=S)NC2=O)cc1OS(=O)(=O)c1ccc(NC(C)=O)cc1`: the call in test [1], in test [4] and in test [6] was inactive. Besides, the fluorescence, percent of control (lower = inhibition) in test [2] worked out at 30.9%. In test [3], the GTP binding, percent of control is 80.1%. The GTP binding signal, raw median fluorescence (lower = inhibition) (MCF (arbitrary fluorescence units)) in test [5] amounted to 261.

In the case of `N#C/C(=C\c1ccccc1)c1nc2ncccc2[nH]1`, the outcome in test [1], in test [4] and in test [6] was inactive. The fluorescence, percent of control (lower = inhibition) in test [2] was 36.8%. The same compound registered a GTP binding, percent of control in test [3] of 82.5%. Further, the GTP binding signal, raw median fluorescence (lower = inhibition) (MCF (arbitrary fluorescence units)) in test [5] came out at 276.

Regarding `CSc1ncccc1C(=O)OCC(=O)N1CCOCC1`, the outcome in test [1], in test [4] and in test [6] was inactive. Also, the fluorescence, percent of control (lower = inhibition) in test [2] amounted to 84.4%. The compound also yielded a GTP binding, percent of control in test [3] of 160%. In test [5], this compound gave a GTP binding signal, raw median fluorescence (lower = inhibition) (MCF (arbitrary fluorescence units)) of 170.

On to `Cc1ccc(NC(=O)CS(=O)(=O)c2c[nH]c3ccccc23)c(C)c1`, for which the result in test [1], in test [4] and in test [6] was inactive. For the same compound, the fluorescence, percent of control (lower = inhibition) in test [2] is 46%. Further, the GTP binding, percent of control in test [3] is 62.9%. In test [5], this compound registered a GTP binding signal, raw median fluorescence (lower = inhibition) (MCF (arbitrary fluorescence units)) of 184.

Regarding `CCc1nnc(NS(=O)(=O)c2ccc(Nc3ccc4nonc4c3[N+](=O)[O-])cc2)s1`, the call in test [1], in test [4] and in test [6] was inactive. In test [2], the fluorescence, percent of control (lower = inhibition) is 26.3%. The same compound returned a GTP binding, percent of control in test [3] of 65.4%. In addition, the GTP binding signal, raw median fluorescence (lower = inhibition) (MCF (arbitrary fluorescence units)) in test [5] was 147.

Consider `CCOc1cc(/C=N/Nc2nncc(-c3ccccc3)n2)ccc1O`, for which the outcome in test [1], in test [4] and in test [6] was inactive. Moreover, in test [2], the fluorescence, percent of control (lower = inhibition) came to 37.4%. The compound also gave a GTP binding, percent of control in test [3] of 75.5%. The same compound came in with a GTP binding signal, raw median fluorescence (lower = inhibition) (MCF (arbitrary fluorescence units)) in test [5] of 160.

As for `COc1cccc(-n2nc3c(-n4ncc(C#N)c4N)nnc(C)c3c2C)c1`, the call in test [1], in test [4] and in test [6] was inactive. In test [2], the fluorescence, percent of control (lower = inhibition) was found to be 54.8%. For the same compound, the GTP binding, percent of control in test [3] amounted to 64.6%. In addition, the GTP binding signal, raw median fluorescence (lower = inhibition) (MCF (arbitrary fluorescence units)) in test [5] came to 212.

For the compound `CCN1CCN(c2nc3c(c(=O)n(C)c(=O)n3C)n2Cc2cccc3ccccc23)CC1`, the compound was classed as inactive in test [1], in test [4] and in test [6]. Further, in test [2], the fluorescence, percent of control (lower = inhibition) stood at 43.1%. The same compound came in with a GTP binding, percent of control in test [3] of 92.2%. In addition, in test [5], the GTP binding signal, raw median fluorescence (lower = inhibition) (MCF (arbitrary fluorescence units)) was determined as 314.

As to `Cn1ncc(C(N)=O)c1NC(=S)NC(=O)c1ccc(Br)o1`, the outcome in test [1], in test [4] and in test [6] was inactive. Also, the fluorescence, percent of control (lower = inhibition) in test [2] stood at 36.5%. Moreover, the GTP binding, percent of control in test [3] is 76.4%. Besides, in test [5], the GTP binding signal, raw median fluorescence (lower = inhibition) (MCF (arbitrary fluorescence units)) turned out to be 170.

Regarding `CCC(C)(C)c1ccc(OCCCC[n+]2ccccc2)c(C(C)(C)CC)c1`, the compound was called inactive in test [1], in test [4] and in test [6]. Also, the fluorescence, percent of control (lower = inhibition) in test [2] came to 32.7%. The same compound came in with a GTP binding, percent of control in test [3] of 78.7%. Besides, the GTP binding signal, raw median fluorescence (lower = inhibition) (MCF (arbitrary fluorescence units)) in test [5] came to 278.

Regarding `O=c1cc(N2CCc3ccccc3C2)[nH]c(=O)n1-c1ccc(Cl)cc1`, the compound was classed as inactive in test [1], in test [4] and in test [6]. Moreover, the fluorescence, percent of control (lower = inhibition) in test [2] worked out at 43.6%. This compound showed a GTP binding, percent of control in test [3] of 92.9%. The GTP binding signal, raw median fluorescence (lower = inhibition) (MCF (arbitrary fluorescence units)) in test [5] is 267.

With `O=C(O)c1cccc(Oc2ccc([N+](=O)[O-])cc2)c1`, the compound was called inactive in test [1], in test [4] and in test [6]. Besides, the fluorescence, percent of control (lower = inhibition) in test [2] was found to be 62.7%. This compound registered a GTP binding, percent of control in test [3] of 61.7%. For the same compound, the GTP binding signal, raw median fluorescence (lower = inhibition) (MCF (arbitrary fluorescence units)) in test [5] turned out to be 0.

With `O=C(O)/C=C/c1cn(Cc2ccccc2)nc1-c1ccccc1`, the result in test [1], in test [4] and in test [6] was inactive. Moreover, the fluorescence, percent of control (lower = inhibition) in test [2] amounted to 101%. In test [3], this compound showed a GTP binding, percent of control of 72.4%. The compound also gave a GTP binding signal, raw median fluorescence (lower = inhibition) (MCF (arbitrary fluorescence units)) in test [5] of 175.
